# In the supplement of paper PMC8728848:
# This is one part of a sample in which the strongest signals are shown more often than they occur.
# Assays:
# Experiment in all cases: glycan array binding signal (z-score within array); higher = stronger binding
# Details in all cases: glycan notation: IUPAC condensed, linker removed
# Fuc(a1-2)Gal(b1-3)GalNAc = target: Fuc(a1-2)Gal(b1-3)GalNAc
# How it was run: (§1)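 Columns mapping to the same glycan were averaged after glycan names were converted to IUPAC-condensed notation. The data come from 3228 arrays in the Consortium for Functional Glycomics database, limited to those with an available protein sequence. Binding is reported as a within-array Z-score averaged across arrays of one protein sequence and across linkers.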
# [1] = target: Fuc(a1-2)Gal(b1-3)GalNAc(a1-3)[Fuc(a1-2)]Gal(b1-4)GlcNAc
# How it was run: as §1
# Fuc(a1-2)Gal(b1-3)GlcNAc = target: Fuc(a1-2)Gal(b1-3)GlcNAc
# How it was run: as §1
# [2] = target: Fuc(a1-2)Gal(b1-3)GlcNAc(b1-2)Man(a1-3)[Fuc(a1-2)Gal(b1-3)GlcNAc(b1-2)Man(a1-6)]Man(b1-4)GlcNAc(b1-4)GlcNAc
# How it was run: as §1
# [3] = target: Fuc(a1-2)Gal(b1-3)GlcNAc(b1-3)Gal(b1-4)Glc
# How it was run: as §1
# Fuc(a1-2)Gal(b1-4)Glc6S = target: Fuc(a1-2)Gal(b1-4)Glc6S
# How it was run: as §1
# [4] = target: Fuc(a1-2)Gal(b1-4)GlcNAc(b1-3)Gal(b1-4)GlcNAc(b1-2)Man(a1-3)[Fuc(a1-2)Gal(b1-4)GlcNAc(b1-3)Gal(b1-4)GlcNAc(b1-2)Man(a1-6)]Man(b1-4)GlcNAc(b1-4)GlcNAc
# How it was run: as §1
# [5] = target: Fuc(a1-2)[Gal(a1-3)]Gal(b1-3)GlcNAc
# How it was run: as §1
# [6] = target: Fuc(a1-2)[Gal(a1-3)]Gal(b1-3)GlcNAc(b1-2)Man(a1-3)[Fuc(a1-2)[Gal(a1-3)]Gal(b1-3)GlcNAc(b1-2)Man(a1-6)]Man(b1-4)GlcNAc(b1-4)GlcNAc
# How it was run: as §1
# [7] = target: Fuc(a1-2)[Gal(a1-3)]Gal(b1-4)GlcNAc
# How it was run: as §1
# [8] = target: Fuc(a1-2)[Gal(a1-3)]Gal(b1-4)[Fuc(a1-3)]Glc
# How it was run: as §1
# [9] = target: Fuc(a1-2)[GalNAc(a1-3)]Gal
# How it was run: as §1
# [10] = target: Fuc(a1-2)[GalNAc(a1-3)]Gal(b1-3)GalNAc(b1-3)Gal(a1-4)Gal(b1-4)Glc
# How it was run: as §1
# [11] = target: Fuc(a1-2)[GalNAc(a1-3)]Gal(b1-3)GlcNAc(b1-2)Man(a1-3)[Fuc(a1-2)[GalNAc(a1-3)]Gal(b1-3)GlcNAc(b1-2)Man(a1-6)]Man(b1-4)GlcNAc(b1-4)GlcNAc
# How it was run: as §1
# [12] = target: Fuc(a1-2)[GalNAc(a1-3)]Gal(b1-4)Glc
# How it was run: as §1
# [13] = target: Fuc(a1-3)[Gal(b1-4)]GlcNAc(b1-6)[Gal(b1-3)GlcNAc(b1-3)]Gal(b1-4)Glc
# How it was run: as §1
# Fuc(a1-4)GlcNAc = target: Fuc(a1-4)GlcNAc
# How it was run: as §1
# [14] = target: Gal(a1-3)Gal(b1-4)GlcNAc(b1-2)Man(a1-3)[Gal(a1-3)Gal(b1-4)GlcNAc(b1-2)Man(a1-6)]Man(b1-4)GlcNAc(b1-4)GlcNAc
# How it was run: as §1
# [15] = target: Gal(a1-4)Gal(b1-3)GlcNAc(b1-2)Man(a1-3)[Gal(a1-4)Gal(b1-3)GlcNAc(b1-2)Man(a1-6)]Man(b1-4)GlcNAc(b1-4)GlcNAc
# How it was run: as §1
# [16] = target: Gal(a1-4)Gal(b1-4)GlcNAc(b1-3)Gal(b1-4)Glc
# How it was run: as §1
# Gal(a1-4)GlcNAc = target: Gal(a1-4)GlcNAc
# How it was run: as §1
# Gal(b1-3)GlcNAc(b1-2)Man = target: Gal(b1-3)GlcNAc(b1-2)Man
# How it was run: as §1
# [17] = target: Gal(b1-3)GlcNAc(b1-2)[Gal(b1-3)GlcNAc(b1-6)]Man(a1-6)[Gal(b1-3)GlcNAc(b1-2)Man(a1-3)]Man(b1-4)GlcNAc(b1-4)GlcNAc
# How it was run: as §1
# [18] = target: Gal(b1-3)GlcNAc(b1-3)Gal(b1-3)GlcNAc
# How it was run: as §1
# [19] = target: Gal(b1-3)GlcNAc(b1-3)Gal(b1-4)[Fuc(a1-3)]GlcNAc
# How it was run: as §1
# [20] = target: Gal(b1-3)GlcNAc(b1-6)Gal(b1-4)GlcNAc
# How it was run: as §1
# [21] = target: Gal(b1-3)GlcNAc(b1-6)GalNAc
# How it was run: as §1
# Gal(b1-4)GlcNAc = target: Gal(b1-4)GlcNAc
# How it was run: as §1
# [22] = target: Gal(b1-4)GlcNAc(a1-6)Gal(b1-4)GlcNAc
# How it was run: as §1
# Gal(b1-4)GlcNAc(b1-2)Man = target: Gal(b1-4)GlcNAc(b1-2)Man
# How it was run: as §1
# [23] = target: Gal(b1-4)GlcNAc(b1-2)Man(a1-3)Man(b1-4)GlcNAc(b1-4)GlcNAc
# How it was run: as §1
# [24] = target: Gal(b1-4)GlcNAc(b1-2)Man(a1-3)[GlcNAc(b1-2)Man(a1-6)]Man(b1-4)GlcNAc(b1-4)GlcNAc
# How it was run: as §1
# [25] = target: Gal(b1-4)GlcNAc(b1-3)Gal(b1-4)Glc
# How it was run: as §1
binder,measurement,setting,value
PX14379A-bvu-539-28-539 (Bacteroides vulgatus) (protein) EPYSEIIEEDYVPTEADEIALLATTYSQLRFVMDWYGLFDLQEESGDVIVTPTRPNGWDDGGTYKQMHKHTWDNQQGQPQSIWDYCYKGIANANKILKRADEGFFTEESKPKVVAEVKGVRALWYSILCDTHGNIPIQTSFSEEVPVQSTRKQVFDFIINELKEVMPNLPTEVNKSTYGRLTQWGAKCLMARMYLNAGVYTGTPMWNECLEQCNDIINSGLFSLETNYTDIFKTENSGCVETIFAIPYDEVYNEGDNNGPVFGAHMKFLSSNSRKVFNMQTTPWGGSAANPQFINSYDPDDMRLKYTWLQGDQYSPDGVLITTFPNKLPSIYKTDTDDGYRVGKYEIKVGAKSLLSNDFPYFRYTEVLLMKAECLLRLGQNETEAAHIVSQIRERAFRESAHPEKATVDAAWLKGDTHINYGTLDEKGQIDDAGNTEVVELGGLYDEWGWEFAAEARRRTDMIRFGTYQKKSWFNHTPTANDLNGNSILFPIHLDHLNTNPNLQQNPGYAGK,glycan array binding signal (z-score),Fuc(a1-2)Gal(b1-3)GalNAc,-0.448
same,glycan array binding signal (z-score),[1],-0.426
same,glycan array binding signal (z-score),Fuc(a1-2)Gal(b1-3)GlcNAc,-0.263
same,glycan array binding signal (z-score),[2],8.31
same,glycan array binding signal (z-score),[3],-0.301
same,glycan array binding signal (z-score),Fuc(a1-2)Gal(b1-4)Glc6S,-0.232
same,glycan array binding signal (z-score),[4],2.29
same,glycan array binding signal (z-score),[5],-0.419
same,glycan array binding signal (z-score),[6],9.25
same,glycan array binding signal (z-score),[7],-0.199
same,glycan array binding signal (z-score),[8],-0.231
same,glycan array binding signal (z-score),[9],-0.215
same,glycan array binding signal (z-score),[10],-0.369
same,glycan array binding signal (z-score),[11],1.23
same,glycan array binding signal (z-score),[12],-0.321
same,glycan array binding signal (z-score),[13],-0.44
same,glycan array binding signal (z-score),Fuc(a1-4)GlcNAc,-0.18
same,glycan array binding signal (z-score),[14],3
same,glycan array binding signal (z-score),[15],0.016
same,glycan array binding signal (z-score),[16],-0.391
same,glycan array binding signal (z-score),Gal(a1-4)GlcNAc,-0.226
same,glycan array binding signal (z-score),Gal(b1-3)GlcNAc(b1-2)Man,0.056
same,glycan array binding signal (z-score),[17],5.87
same,glycan array binding signal (z-score),[18],0.03
same,glycan array binding signal (z-score),[19],-0.515
same,glycan array binding signal (z-score),[20],-0.27
same,glycan array binding signal (z-score),[21],-0.344
same,glycan array binding signal (z-score),Gal(b1-4)GlcNAc,-0.29
same,glycan array binding signal (z-score),[22],-0.203
same,glycan array binding signal (z-score),Gal(b1-4)GlcNAc(b1-2)Man,-0.28
same,glycan array binding signal (z-score),[23],0.346
same,glycan array binding signal (z-score),[24],3.64
same,glycan array binding signal (z-score),[25],-0.017
